Mtb betalactam – beta-lactam sensitization of Mtb H37Rv, H37Rv | inhibition, % at 25 µM | 0.27% of 330,000 active | M. tuberculosis H37Rv growth with meropenem, percent inhibition | AID 434955, 2010; call rule not given here;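 note: growth measured after seven days incubation then overnight dye step; 0% = bacteria only wells and 100% = bacteria with antibiotic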
Rv3671c protease – Rv3671c serine protease inhibitors, primary screen, biochemical, fluorescence polarization, M. tuberculosis H37Rv; P9WHR9; inhibition, % at 5.96 µM; 0.048% of 320,000 active; AID 2606, 2010; in the data active = inhibition above about 38%;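 note: extracellular domain of Rv3671c used as enzyme; 0% = enzyme with DMSO and 100% = no enzyme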
Mtb UGM inh – M. tuberculosis UGM enzyme inhibitors, primary screen, biochemical, fluorescence polarization, single point | UDP-galactopyranose mutase (Mycobacterium tuberculosis (strain ATCC 25618 / H37Rv)), … | purified UGM, fluorescence polarization probe displacement | inhibition, % at 10 µM | 0.06% of 320,000 active | AID 504406, 2011; in the data active = inhibition above about 10%, passing the limit was not always enough; inconclusive = no clear call, values can overlap the other calls
FBA Mtb inh – Mtb FBA enzyme inhibitors, primary screen, biochemical, fluorescence, strain H37Rv; AID 588726, 2011; purified M. tuberculosis FBA, fluorescence read-out; inhibition, % at 1 µM; 2.3% of 360,000 active; Fructose-bisphosphate aldolase (Mycobacterium tuberculosis (strain ATCC 25618 / H37Rv)), …;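 note: 0% = vehicle and 100% = reference inhibitor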
Target sequence (P9WQA3 whole entry, looked up): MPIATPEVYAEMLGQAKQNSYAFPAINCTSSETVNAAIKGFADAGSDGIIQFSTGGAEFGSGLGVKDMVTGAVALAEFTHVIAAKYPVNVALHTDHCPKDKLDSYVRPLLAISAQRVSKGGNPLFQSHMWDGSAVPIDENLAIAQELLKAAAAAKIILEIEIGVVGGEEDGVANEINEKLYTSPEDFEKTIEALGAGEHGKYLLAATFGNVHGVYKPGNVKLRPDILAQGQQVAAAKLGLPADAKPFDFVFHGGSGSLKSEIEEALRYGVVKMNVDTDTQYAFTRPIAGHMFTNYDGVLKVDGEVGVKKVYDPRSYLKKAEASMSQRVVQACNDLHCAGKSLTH
GDH-TPI counter-1 – GDH-TPI coupling enzyme inhibitors, primary screen, artefact control for M. tuberculosis FBA inhibitor project, biochemical, absorbance, full deck; GDH-TPI coupled enzyme counterscreen, NADH absorbance; inhibition, % at 4.8 µM; 1.2% of 360,000 active; AID 588335, 2011; in the data active = inhibition above about 30%;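 note: 0% = DMSO wells and 100% = wells lacking the enzyme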
Mtb FBA confirm – M. tuberculosis aldolase blockers, biochemical, fluorescence, strain H37Rv, confirmation; purified M. tuberculosis FBA, fluorescence read-out; 78% of 5,600 active; inhibition, % at 1 µM; shares compounds with FBA Mtb inh;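 note: 0% = vehicle wells and 100% = reference inhibitor wells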
GDH-TPI counter-2 – GDH-TPI coupling enzyme inhibitors, artefact control for M. tuberculosis FBA inhibitor project, biochemical, fluorescence, high throughput. shares compounds with FBA Mtb inh. GDH-TPI coupled enzyme counterscreen. inhibition, % at 1 µM. 81% of 5,600 active. AID 652141, 2013; in the data active = inhibition above about 10%
* hit, by the source's call; u = inconclusive; x = not tested or not shown; + = active, no number. Sampled rows, rich in hits. Any-hit rate of the full collection: about 3.5%. Cut-off read from the data, not from the text of the source, unless noted: active = inhibition above about 27%; inactive = the rest.

SMILES	Mtb betalactam	Rv3671c protease	Mtb UGM inh	FBA Mtb inh	GDH-TPI counter-1	Mtb FBA confirm	GDH-TPI counter-2
COC(=O)c1ccccc1NCCO	3	8	-1	109*	9	67*	55*
O=C(NC1CCCC1)c1cc2c(ccc3ccccc32)o1	69	-8	-4	40*	-3	107*	80*
Cc1cn(CC(=O)N(C)Cc2ccco2)c(=O)[nH]c1=O	x	x	x	4	9	x	x
CCc1nc(NCC2CCCO2)c(C#N)c2c1COC(C)(C)C2 (configuration not stated)	-3	-5	2	71*	9	140*	105*
CCOC(=O)c1cnn2c(N)c(C#N)cnc12	3	-13	-1	29*	26	51*	37*
O=C(O)c1ccccc1O	-3	9	2	46*	12	7	-3
Cc1cccc(Cl)c1NC(=S)NCCc1ccccn1	0	6	1	0	-7	x	x
Cc1ccc(NC(=O)CCc2nc3ccccc3c(=O)[nH]2)cc1S(=O)(=O)N1CCOCC1	-12	-5	3	2	12	x	x
CCOC(=O)N1CCN(S(=O)(=O)N2CCCC(C(=O)NCCCN3CCCCC3)C2)CC1 (configuration not stated)	4	-8	-1	0	-12	x	x
Nc1c(O)cccc1C(=O)O	-2	-64	0	40*	1	+	193*
COc1ccc(/C=N/Nc2cc(C)nc(NS(=O)(=O)c3ccc(C)cc3)n2)cc1	0	-2	2	0	26	x	x
COc1cnc(-c2ccccn2)nc1Sc1ccc(F)cc1	-12	-16	1	1	6	x	x
CN1CCN(NC(=O)Nc2cc(Cl)cc(Cl)c2)CC1	72	x	2	-2	10	x	x
COc1ccccc1CCC(=O)Nc1ccc2c(c1)c(=O)n(C)n2Cc1ccc(F)cc1	x	x	x	105*	10	94*	77*
c1ccc2c(N3CCCCC3)nc(N3CCOCC3)nc2c1	-9	4	1	11	13	x	x
O=C(COC(=O)C1COc2ccccc2O1)c1ccc(F)cc1 (configuration not stated)	x	x	x	2	4	x	x
COc1cc(-c2nc(C(=O)NCC3CCCO3)cc3c2[nH]c2ccccc23)cc(OC)c1OC (configuration not stated)	64	-32	-1	38*	3	60*	50*
COCCCNC(=O)c1ccc2nc3ccccc3c(=O)n2c1	-16	-3	2	66*	13	121*	106*
N#Cc1ccc2c(c1)nnn2-c1ccccc1	-8	-14	-2	4	-3	x	x
CCOP(=O)(c1ccccc1)c1nc(-c2ccccc2C)oc1N1CCCCC1 (configuration not stated)	-1	5	6	x	x	x	x
CCOC(CCNC(=O)c1cn(CCOC)c(=O)c2c1c1ccccc1n2C)OCC	-1	2	0	30*	5	77*	66*
Cc1ccc(/C=C2\C(=O)NC(=O)N(CC3CCCO3)C2=O)s1 (configuration not stated)	10	-37	-1	-1	12	x	x
COc1ccc(-c2cc(C(=O)N3CCN(c4ccccc4)CC3)c3ccccc3n2)cc1	81	5	2	30*	14	4	-8
CCNc1nc(NC(C)C)nc(Nn2cnnc2)n1	0	5	-1	-1	0	x	x
CCn1cc(C(=O)O)c(=O)c2cc(F)c(N3CCN(S(=O)(=O)c4ccc(NC(C)=O)cc4)CC3)cc21	90	7	0	50*	12	-4	-3
SMILES	Mtb betalactam	Rv3671c protease	Mtb UGM inh	FBA Mtb inh	GDH-TPI counter-1	Mtb FBA confirm	GDH-TPI counter-2
CC(C)c1ccc(NC(=O)CNS(=O)(=O)c2ccc(F)cc2)cc1	3	2	1	-4	-4	x	x
CCOC(=O)N1CCN(C(=O)c2cc(-c3ccc(OCC)cc3)nc3ccccc23)CC1	26	3	-2	77*	26	103*	71*
COc1ccc(/C=N/NC(=O)c2ccc(NC(C)=O)cc2)cc1COc1ccc(F)cc1F	-3	-44	-1	30*	15	75*	59*
O=c1c(-c2ccccc2)coc2c(CN3CCCC3)c(O)ccc12	-7	4	1	82*	15	145*	123*
Cc1cc(=O)oc2cc(OCCCN3C(=O)c4ccccc4C3=O)ccc12	1	-14	3	1	13	x	x
Cn1c(-c2ccc(Cl)nc2)nc2ccccc21	2	14	5	37*	-1	113*	83*
Fc1ccc(NC(=S)Nc2cccc3ccccc23)cc1F	1	-3	1	49*	11	24	17*
CCCCc1cc(=O)oc2cc(C)cc(OC(C)C(=O)NCc3ccccn3)c12 (configuration not stated)	3	-6	0	63*	10	153*	122*
CC1=C(C#N)C(c2cccnc2)C2=C(CC(C)(C)CC2=O)N1 (configuration not stated)	11	-5	2	15	-2	x	x
CCNc1oc(/C=C/c2ccc(OCC)cc2)nc1C#N	11	-5	0	29*	17	86*	71*
Cc1ccc(C)c(S(=O)(=O)C(C#N)c2nc3ccccc3nc2N2CCCC2)c1 (configuration not stated)	-4	-62	3	5	-12	x	x
CN(C)/C=C/c1oc2ccc(O)cc2c1[N+](=O)[O-]	-1	9	-1	-39	12	x	x
CCN1CCCC1CNC(=O)c1cc2c(OC)cccc2[nH]1 (configuration not stated)	-4	3	0	30*	-1	61*	34*
COc1ccc2[nH]c3c(c(=O)c2c1)CCCC3	x	x	x	30*	x	+	153*
COCCn1c(C)cc(/C=N/NC(=O)c2cccnc2)c1C	-3	-1	1	-1	7	x	x

Compound activity: PubChem, several laboratories
